PubChem BioAssay (NCATS)
Records with an inconclusive call do not appear. A call without a number means that no potency is given here. Active and inactive are the calls of the source. Calls come from the whole dose curve; as a rule, active = well fitted inhibition curve with a large enough effect; inconclusive = small, poorly fitted or top-dose-only effect; inactive = no such curve, though single readings can be large or run the other way.

System: Zika virus NS2B-NS3 protease (unlinked complex)
Test: Primary screen GU Rhodamine qHTS for Zika virus inhibitors: Unlinked NS2B-NS3 protease assay (AID 1347159); note: nearly all actives have a fitted effect of over 60% in size
Conditions: Recombinant ZIKV NS2B-NS3 protease, Rhodamine110 substrate fluorescence; series mostly up to 107 µM
In short: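 Noncovalent NS2B hydrophilic domain/NS3 protease complex (25 nM final) in 10 mM Tris-HCl pH 8.0, 0.01% Tween 20, preincubated 15 min with compounds (up to 114 microM), then 1.5 microM Rhodamine110 substrate. Fluorescence change over 15 min fitted to 4-parameter Hill.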
Potency is the fitted concentration of half-maximal effect.

**Q.** Which Potency does the source give for `Cc1csc(-c2nnc(Nc3ccc(Oc4ncccc4-c4ccnc(N)n4)cc3)c3ccccc23)c1` here?
**A.** inactive

**Q.** Which Potency does the source give for `CCN(CCO)CCCOc1ccc2c(Nc3cc(CC(=O)Nc4cccc(F)c4)[nH]n3)ncnc2c1` here?
**A.** inactive

**Q.** Which Potency does the source give for `Clc1ccc(C2(c3ccc(-c4cn[nH]c4)cc3)CCNCC2)cc1` here?
**A.** inactive

**Q.** Which Potency does the source give for `O=S(=O)(O)c1ccc2cc(N=Nc3cc(S(=O)(=O)O)c4cccnc4c3O)ccc2c1` here?
**A.** 0.794 µM (active)

**Q.** For `COc1ccc(-c2nc3ccc(C4=NNC(=O)CC4C)cc3[nH]2)cc1` (stereo not given), which Potency is on record?
**A.** inactive

**Q.** For `O=C1NC(=O)C(c2cnc3ccccn23)=C1c1cn2c3c(cccc13)CN(C(=O)N1CCOCC1)CC2`, which Potency is on record?
**A.** inactive

**Q.** For `O[C@@H](COc1cccc2ncccc12)CN1CCN(C2c3ccccc3[C@@H]3[C@H](c4ccccc42)C3(F)F)CC1` (stereo not given in full), which Potency is on record?
**A.** inactive

**Q.** Which Potency does the source give for `CC1=C(C(=O)Nc2cc3cn[nH]c3cc2F)C(c2ccc(C(F)(F)F)cc2)CC(=O)N1` (stereo not given) here?
**A.** inactive

**Q.** For `CNc1nc(Nc2ccc(C(=O)N3CCOCC3)cc2OC)ncc1Cl`, which Potency is on record?
**A.** inactive

**Q.** For `CNC(=O)c1ccc2c(C(=Nc3cccc(CN(C)C)c3)c3ccccc3)c(O)[nH]c2c1`, which Potency is on record?
**A.** inactive

**Q.** For `Cn1cnc(-c2cc3nccc(Oc4ccc(NC(=S)NC(=O)Cc5ccccc5)cc4F)c3s2)c1`, which Potency is on record?
**A.** inactive

**Q.** For `O=C(CC12CC3CC(CC(C3)C1)C2)Nc1cccc2nc(NCCNCCO)ccc12`, which Potency is on record?
**A.** inactive

**Q.** Which Potency does the source give for `C[C@@H]1CCO[C@H]2Cn3cc(C(=O)NCc4ccc(F)cc4F)c(=O)c(O)c3C(=O)N12` here?
**A.** inactive

**Q.** Which Potency does the source give for `O=C(Nc1cccc(C(F)(F)F)c1)Nc1cc(S(=O)(=O)NC2CC2)ccc1-c1ccsc1` here?
**A.** 22.4 µM (active)

**Q.** Which Potency does the source give for `Nc1ccc(-c2ccc3ncc4ccc(=O)n(-c5cccc(C(F)(F)F)c5)c4c3c2)cn1` here?
**A.** inactive

**Q.** With `Cc1ccc2c(c1)C(=O)[C@]1(O)CCN(c3ccccc3)C1=N2` as the compound, how does the Potency read?
**A.** inactive

**Q.** With `COc1ccc(-c2cc3nccn3c(Nc3ncccc3C(N)=O)n2)cc1OC` as the compound, how does the Potency read?
**A.** inactive

**Q.** For `Fc1ccc(CNc2ncnc3ccc(F)cc23)cc1`, which Potency is on record?
**A.** inactive

**Q.** Which Potency does the source give for `Cc1cc(-c2ncc(CC(=O)Nc3ccc(-c4cnccn4)cn3)cc2C)ccn1` here?
**A.** inactive

**Q.** With `NS(=O)(=O)c1cc(Cl)c(Cl)c(S(N)(=O)=O)c1` as the compound, how does the Potency read?
**A.** inactive

**Q.** For `c1ccc(CNc2nc(N3CCOc4ccccc43)nc3c2CCCC3)cc1`, which Potency is on record?
**A.** inactive

**Q.** For `COc1ccc(Cn2ccc3ccc(C(=O)NO)cc32)cc1`, which Potency is on record?
**A.** inactive

**Q.** With `CN1CCN(c2cccc(Nc3nc4c(-c5ccc(S(C)(=O)=O)cc5)cccn4n3)c2)CC1` as the compound, how does the Potency read?
**A.** inactive

**Q.** For `NC(=O)c1noc([C@H](CCCC2CCCCC2)CC(=O)NO)n1`, which Potency is on record?
**A.** inactive

**Q.** For `CNC1CCC(N(Cc2cccc(-c3ccncc3)c2)C(=O)c2sc3ccccc3c2Cl)CC1` (stereo not given), which Potency is on record?
**A.** inactive

**Q.** With `CC(C)(C)c1nc(-c2cccc(NS(=O)(=O)c3c(F)cccc3F)c2F)c(-c2ccnc(N)n2)s1` as the compound, how does the Potency read?
**A.** 14.1 µM (active)

**Q.** For `Cc1cccc2c1CC[C@H](CN1CCC(c3c(Cl)cccc3Cl)CC1)C[C@@H]2O`, which Potency is on record?
**A.** inactive

**Q.** Which Potency does the source give for `C[C@H](c1ccc(F)cc1CCCC(=O)O)N(c1cc(F)ccc1F)S(=O)(=O)c1ccc(Cl)cc1` here?
**A.** 14.1 µM (active)

**Q.** With `CN(C)c1ccc(-c2nc3ncc(Cl)c(N4CCN(CC(=O)Nc5nccs5)CC4)c3[nH]2)cc1` as the compound, how does the Potency read?
**A.** 17.8 µM (active)

System: Zika virus NS2B-NS3 protease (linked construct)
Test: Primary screen NINDS Rhodamine qHTS for Zika virus inhibitors (AID 1347160); note: nearly all actives have a fitted effect of over 55% in size
Conditions: purified NS2B-NS3 protease, Rhodamine110 substrate fluorescence; series mostly up to 57.1 µM
In short: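 Purified NS2B-NS3 protease with the NS2B hydrophilic domain joined by a flexible linker (25 nM) in 10 mM Tris-HCl pH 8.0, 0.01% Tween 20, preincubated 15 min at RT with compound; Rhodamine110 peptide substrate 1.5 µM; fluorescence change over 15 min; 4-parameter Hill fit.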

**Q.** With `CCN(CCO)CCCOc1ccc2c(Nc3cc(CC(=O)Nc4cccc(F)c4)[nH]n3)ncnc2c1` as the compound, how does the Potency read?
**A.** inactive

**Q.** Which Potency does the source give for `Clc1ccc(C2(c3ccc(-c4cn[nH]c4)cc3)CCNCC2)cc1` here?
**A.** inactive

**Q.** For `O=C1NC(=O)C(c2cnc3ccccn23)=C1c1cn2c3c(cccc13)CN(C(=O)N1CCOCC1)CC2`, which Potency is on record?
**A.** inactive

**Q.** With `CNC(=O)c1ccc2c(C(=Nc3cccc(CN(C)C)c3)c3ccccc3)c(O)[nH]c2c1` as the compound, how does the Potency read?
**A.** inactive

**Q.** Which Potency does the source give for `Cn1cnc(-c2cc3nccc(Oc4ccc(NC(=S)NC(=O)Cc5ccccc5)cc4F)c3s2)c1` here?
**A.** inactive

**Q.** With `C[C@@H]1CCO[C@H]2Cn3cc(C(=O)NCc4ccc(F)cc4F)c(=O)c(O)c3C(=O)N12` as the compound, how does the Potency read?
**A.** inactive

**Q.** With `Fc1ccc(CNc2ncnc3ccc(F)cc23)cc1` as the compound, how does the Potency read?
**A.** inactive

**Q.** With `NS(=O)(=O)c1cc(Cl)c(Cl)c(S(N)(=O)=O)c1` as the compound, how does the Potency read?
**A.** inactive

**Q.** For `COc1ccc(Cn2ccc3ccc(C(=O)NO)cc32)cc1`, which Potency is on record?
**A.** inactive

**Q.** For `NC(=O)c1noc([C@H](CCCC2CCCCC2)CC(=O)NO)n1`, which Potency is on record?
**A.** inactive

**Q.** For `O=C(c1ccc(C(=O)N2CCC(N3CCCC3)CC2)c(Nc2ccccc2)c1)N1CCC(N2CCCC2)CC1`, which Potency is on record?
**A.** inactive

**Q.** For `CNC1CCC(N(Cc2cccc(-c3ccncc3)c2)C(=O)c2sc3ccccc3c2Cl)CC1` (stereo not given), which Potency is on record?
**A.** inactive

**Q.** With `Cc1cccc2c1CC[C@H](CN1CCC(c3c(Cl)cccc3Cl)CC1)C[C@@H]2O` as the compound, how does the Potency read?
**A.** inactive

**Q.** For `C[C@H](c1ccc(F)cc1CCCC(=O)O)N(c1cc(F)ccc1F)S(=O)(=O)c1ccc(Cl)cc1`, which Potency is on record?
**A.** 14.1 µM (active)

System: not listed separately
Test: Confirmatory screen NINDS Rhodamine qHTS for Zika virus inhibitors (AID 1347161); note: nearly all actives have a fitted effect of over 60% in size
Conditions: purified enzyme assay, Rhodamine110 substrate fluorescence, 15 min; series mostly up to 114 µM
In short: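 Aprotinin served as in-plate control. Conditions: 25 nM linked NS2B-NS3, pH 8.0 Tris buffer, titrated compounds, 15 min preincubation and 15 min reaction with 1.5 microM Rhod110 substrate at room temperature.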

**Q.** With `O=S(=O)(O)c1ccc2cc(N=Nc3cc(S(=O)(=O)O)c4cccnc4c3O)ccc2c1` as the compound, how does the Potency read?
**A.** 1.39 µM (active)

**Q.** For `O=C(Nc1ccccc1)Nc1ccc(-c2ccc(C(=O)[C@H]3CCC[C@H]3C(=O)O)cc2)cc1`, which Potency is on record?
**A.** 3.92 µM (active)

**Q.** With `C[C@H]1COC2=C1C(=O)C(=O)c1c2ccc2c1CCCC2(C)C` as the compound, how does the Potency read?
**A.** 7.84 µM (active)

**Q.** Which Potency does the source give for `Cc1ccc2c(c1)C(=O)[C@]1(O)CCN(c3ccccc3)C1=N2` here?
**A.** inactive

**Q.** With `C=C1c2cccc(O)c2C(O)=C2C(=O)[C@@]3(O)C(O)=C(C(N)=O)C(=O)[C@@H](N(C)C)[C@@H]3[C@@H](O)[C@H]12` as the compound, how does the Potency read?
**A.** 15.6 µM (active)

**Q.** Which Potency does the source give for `N#CC(c1ccc(Cl)cc1)c1c(Cl)cc(-n2ncc(=O)[nH]c2=O)cc1Cl` (stereo not given) here?
**A.** 4.4 µM (active)

**Q.** With `O=C(O)Cc1cccc(OCCCN(Cc2cccc(C(F)(F)F)c2Cl)CC(c2ccccc2)c2ccccc2)c1` as the compound, how does the Potency read?
**A.** 1.56 µM (active)
